This passage reports composite z-score and composite Z-score results from PubChem BioAssay.

The target of one experiment is Albumin (Bos taurus) (UniProt P02769). As to the kind of experiment: compounds binding labelled BSA control protein – biochemical, small-molecule microarray, Alexa647 label, 635/667 nm fluorescence, artefact control for SMM control protein annotation, profiling panel (AID 1118).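 Further: score merges 667 nm emission intensity and signal-to-noise per printed compound spot.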 As to conditions: BSA-A647 binding, fluorescence 635 nm, higher = more signal.
Sequence of Albumin (Bos taurus) (P02769 whole entry, looked up): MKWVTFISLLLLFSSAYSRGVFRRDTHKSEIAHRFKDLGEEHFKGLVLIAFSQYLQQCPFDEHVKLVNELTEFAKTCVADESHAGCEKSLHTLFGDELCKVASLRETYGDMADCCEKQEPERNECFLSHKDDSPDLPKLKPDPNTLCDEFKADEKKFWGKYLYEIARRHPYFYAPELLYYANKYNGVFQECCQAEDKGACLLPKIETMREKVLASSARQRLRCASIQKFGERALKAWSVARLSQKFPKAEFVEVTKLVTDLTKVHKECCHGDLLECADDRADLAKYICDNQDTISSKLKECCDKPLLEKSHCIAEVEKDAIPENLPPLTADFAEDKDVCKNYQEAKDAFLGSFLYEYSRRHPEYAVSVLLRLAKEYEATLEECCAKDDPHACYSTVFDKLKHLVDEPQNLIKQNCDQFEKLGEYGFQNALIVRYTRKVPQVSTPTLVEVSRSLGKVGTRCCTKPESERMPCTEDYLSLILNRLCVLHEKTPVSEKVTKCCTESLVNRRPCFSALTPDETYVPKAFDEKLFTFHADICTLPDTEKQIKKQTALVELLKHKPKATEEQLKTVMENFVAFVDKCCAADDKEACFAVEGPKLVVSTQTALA
Experiment [1] can be described thus: probe aXIP binding to arrayed compounds – biochemical, NeuroSMM set, 635/667 nm fluorescence, primary screen (AID 1119).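 Further: probe is the protein aXip251-270 applied at 1 µg/mL to compound-printed slides; binding of probe to printed compounds measured as 667 nm fluorescence plus signal to noise.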 As to conditions: small-molecule microarray, higher = more signal, called active from +8 up or from −8 down.
The nature of experiment [2]: probe aNOTCH3 binding on compound microarray – biochemical, small-molecule microarray, 635/667 nm fluorescence, primary screen (AID 1120).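 Further: probe is a biotin-tagged antibody raised against NOTCH3 rather than NOTCH3 protein; score merges spot fluorescence near 667 nm with spot signal to noise.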 As to conditions: higher = more signal.
A short description of experiment [3]: probe aNOTCH2 binding on compound microarray – biochemical, small-molecule microarray, 635/667 nm fluorescence, primary screen (AID 1121).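 Further: score merges feature fluorescence read at 667 nm with its signal to noise.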 As to conditions: higher = more signal.
The target in experiment [4] is Carbonic anhydrase 2 (Homo sapiens) (UniProt P00918). Nature of the experiment: compounds binding carbonic anhydrase 2 – biochemical, small-molecule microarray, Alexa647-labelled CAII, profiling panel (AID 1122). As to conditions: CAII-A647 binding fluorescence, higher = more signal.
Experiment [5] can be described thus: COS7 lysate on small-molecule microarray, probe aHis, 635 nm (AID 1123).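 Further: z-score combines 667nm fluorescence intensity with signal-to-noise per printed compound spot.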 As to conditions: COS7 cell lysate, fluorescence, higher = more signal.
The nature of experiment [6]: probe aLAP1 signal on lysate-treated microarray – cell lysate, small-molecule microarray, COS7 lysate, primary screen (AID 1124).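 Further: lysate comes from COS7 cells expressing LAP1 and is applied at 0.3 µg/mL; score merges spot fluorescence near 667 nm with signal-to-noise over triplicate slides.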 As to conditions: probe aLAP1, fluorescence, higher = more signal.
In the next experiment the test system is Sam68 (KHDRBS1). Nature of the experiment: compounds binding KHDRBS1 protein – biochemical, small-molecule microarray, 635 nm fluorescence, primary screen (AID 1125).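 Further: score merges 667 nm channel intensity with signal to noise over triplicate slides.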 As to conditions: higher = more signal.
For experiment [7], the system named is Chordin-like protein 2 (CHRDL2). Nature of the experiment: compounds binding chordin-like 2 – biochemical, small-molecule microarray, 635 nm fluorescence, primary screen (AID 1126).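 Further: printed compound slides probed with Chrdl2 protein at 4 µg/mL for 1 h at 4 C; score merges 667 nm emission intensity with signal to noise over three replicate slides.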 As to conditions: fluorescence 635 nm, higher = more signal.
Experiment [8] concerns the target Concanavalin-A (Canavalia ensiformis) (UniProt P02866). Nature of the experiment: compounds binding concanavalin A lectin – biochemical, small-molecule microarray, Alexa647 label, 635 nm, artefact control for SMM control protein annotation, primary screen (AID 1127).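 Further: z combines 667 nm emission intensity with signal-to-noise across three replicate slides.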 As to conditions: ConA-A647 binding fluorescence, higher = more signal.

The structures appear in SMILES notation. Calls of active or inactive are those of the source.

Sequence of Concanavalin-A (Canavalia ensiformis) (P02866 whole entry, looked up): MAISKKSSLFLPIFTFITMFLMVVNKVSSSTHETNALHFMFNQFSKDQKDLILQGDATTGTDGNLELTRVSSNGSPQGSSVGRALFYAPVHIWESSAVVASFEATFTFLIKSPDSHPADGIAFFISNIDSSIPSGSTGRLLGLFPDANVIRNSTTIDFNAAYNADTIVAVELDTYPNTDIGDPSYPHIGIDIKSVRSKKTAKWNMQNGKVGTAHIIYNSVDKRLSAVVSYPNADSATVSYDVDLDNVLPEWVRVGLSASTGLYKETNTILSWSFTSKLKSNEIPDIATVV

For the compound `COC(=O)[C@@]1(Cc2ccc(OC)cc2)[C@H]2c3cc(C(=O)N4CCCC4)n(Cc4ccc(O)c(OC)c4)c3C[C@H]2CN1C(=O)c1ccccc1`, the composite z-score in the experiment with Albumin (Bos taurus) was found to be 1.06; in experiment [2] it was 1.18; in [3], 0.437; in experiment [4] it was 0.845; in experiment [5] it was 3.32; in [6] it was 1.09. The results for the composite z-score (with Sam68 (KHDRBS1); in experiment [7]; in [8]) were 0.535, 0.114 and 0.988, respectively. Further, in [1], the composite Z-score was 1.64 (inactive).
For `COCCOC(=O)N1C(=O)[C@@]2(c3cc(C#CC4(O)CCCCCC4)ccc31)[C@H](c1ccc(OCCO)cc1)N1[C@H](c3ccccc3)[C@H](c3ccccc3)OC(=O)[C@H]1[C@@H]2C(=O)N1CCN(c2ncccn2)CC1`, the composite z-score with Albumin (Bos taurus) was 0.716; in experiment [2], 0.0026; in experiment [3], -0.146; in experiment [4], 0.497; in [5] it was 1.46; in experiment [6], -0.163. Moreover, the composite z-score with Sam68 (KHDRBS1) was determined as 1.3; in [7], 0.34; in experiment [8], 1.13. Also, the composite Z-score in [1] is -0.232 (inactive).
`COC(=O)[C@@]1(Cc2ccc(F)cc2)[C@H]2c3cc(C(=O)N(C)C)n(Cc4cc(F)c(F)c(F)c4)c3C[C@H]2CN1C(=O)c1ccccc1`: the composite z-score with Albumin (Bos taurus) was 0.935; in experiment [2] it was 0.672; in experiment [3], 0.214; in experiment [4], 0.613; in [5], 2.37; in [6], 0.351. Also, the composite z-score was 1.13 in the experiment with Sam68 (KHDRBS1), -0.0618 in experiment [7] and 1.13 in experiment [8]. The composite Z-score in experiment [1] is 0.0144 (inactive).
As for `COc1cc2c(cc1O)C(c1cccs1)N(C)CC2` (stereo not given), the composite z-score was 0.393 with Albumin (Bos taurus); -0.28 in experiment [2]; -0.182 in experiment [3]; 0.311 in experiment [4]; 0.0056 in experiment [5]; -0.465 in [6]. In addition, the composite z-score in the experiment on Sam68 (KHDRBS1) is -1.2; in experiment [7], -0.231; in experiment [8] it was -1.2. Also, the composite Z-score in experiment [1] is -0.0667 (inactive).
Take `COC(=O)[C@@]1(CCC(=O)OC(C)(C)C)N=C(c2ccc(OCCCO)cc2)O[C@H]1c1ccccc1N=[N+]=[N-]`: the composite z-score is 0.373 with Albumin (Bos taurus); -0.076 in experiment [2]; -0.127 in [3]; 0.508 in [4]; 1.95 in experiment [5]; 0.333 in experiment [6]. For the same compound, the composite z-score in the experiment with Sam68 (KHDRBS1) is 0.201; in experiment [7], -0.436; in experiment [8] it was 0.721. Also, the composite Z-score in [1] was 0.455 (inactive).
For `COc1ccc([Si](C)(C)[C@H]2[C@H](CCO)O[C@@]3(C(=O)N(Cc4ccc(N(C=O)c5ccccc5)cc4)c4ccccc43)[C@@H]2C)cc1`, the composite z-score in the experiment with Albumin (Bos taurus) was 0.598; in [2], -0.127; in experiment [3], -0.164; in experiment [4] it was -0.0062; in experiment [5] it was 0.407; in [6], -0.33. Also, the composite z-score with Sam68 (KHDRBS1) is -0.852; in experiment [7], -0.957; in experiment [8] it was 0.538. The composite Z-score in experiment [1] was -0.12 (inactive).
On to `C=C[C@H](C)[C@@H](OC(=O)Nc1ccc(OC)cc1)c1ccc(O)c2ccccc12`, for which the composite z-score with Albumin (Bos taurus) was -0.964; in experiment [2] it was -0.118; in experiment [3], -0.167; in experiment [4] it was 0.742; in [5], 0.832; in experiment [6] it was 0.152. Moreover, the composite z-score in the experiment on Sam68 (KHDRBS1) was 0.357; in experiment [7], 0.257; in [8], -0.365. Besides, the composite Z-score in experiment [1] was -0.734 (inactive).
With `C=C[C@@H](COC(=O)OC(C)(C)C)N(Cc1ccc(OC)cc1)S(=O)(=O)c1ccc(Br)cc1`, the composite z-score is -0.0125 with Albumin (Bos taurus); 0.185 in experiment [2]; -0.154 in experiment [3]; -0.0303 in experiment [4]; 0.456 in [5]; -0.024 in experiment [6]. The composite z-score amounted to 0.828 in the experiment with Sam68 (KHDRBS1), 0.708 in experiment [7] and 0.802 in experiment [8]. The composite Z-score in experiment [1] is 0.342 (inactive).
Consider `CCCC[C@@H]1C[C@H]1[C@@H](NC(=O)c1ccccc1)c1ccc(C(=O)OC)cc1`, for which the composite z-score in the experiment with Albumin (Bos taurus) was -0.108; in [2] it was -0.048; in experiment [3], 0.0203; in experiment [4], 0.287; in [5], 0.157; in experiment [6], -0.156. Besides, the figures for the composite z-score (in the experiment with Sam68 (KHDRBS1); in [7]; in experiment [8]) were -0.316, -1.26 and -0.364, respectively. Further, the composite Z-score in experiment [1] is 0.953 (inactive).
On to `COc1ccc([C@H]2OC[C@@H]3C[C@@H](Cc4ccccc4)C(=O)N32)cc1`, for which the composite z-score with Albumin (Bos taurus) was -0.127; in experiment [2], 0.111; in [3], -0.164; in experiment [4], 0.796; in experiment [5], 0.39; in experiment [6], -0.123. Also, the composite z-score is 0.338 with Sam68 (KHDRBS1), 0.377 in experiment [7] and 0.143 in experiment [8]. Besides, the composite Z-score in experiment [1] is 0.584 (inactive).
Regarding `CC(C)C(=C=CC[C@@H](O)c1ccc(OCCO)cc1)C[C@@H](O)c1ccccn1`, the composite z-score with Albumin (Bos taurus) is -0.363; in [2], 0.0553; in experiment [3] it was -0.13; in experiment [4] it was 0.368; in [5] it was -0.0995; in experiment [6], 0.33. Moreover, the composite z-score was 0.726 in the experiment on Sam68 (KHDRBS1), 1.38 in experiment [7] and 0.817 in experiment [8]. The composite Z-score in experiment [1] was 1.24 (inactive).
Turning to `C=CCC(OC(C)=O)[C@@H]1[C@@H](N(Cc2ccc(-c3ccccc3)cc2)C(=O)c2ccc(-c3ccccc3)cc2)c2cc(OCCCO)ccc2N1C(=O)Cc1ccc2ccccc2c1` (stereo not given in full), the composite z-score with Albumin (Bos taurus) is 0.108; in experiment [2], -0.0057; in [3], -0.213; in [4], 0.002; in experiment [5] it was 0.522; in experiment [6], -0.0155. In addition, the composite z-score in the experiment with Sam68 (KHDRBS1) is 0.621; in [7], 0.156; in experiment [8], -0.288. The composite Z-score in [1] was -0.316 (inactive).
For `CN1C(=O)C2C=CC(C(O)C#Cc3ccccc3)N(N3CCCCC3)C2C1=O` (stereo not given), the composite z-score is 0.268 with Albumin (Bos taurus); 1.15 in experiment [2]; 0.519 in [3]; 0.798 in experiment [4]; 0.19 in experiment [5]; 1.3 in [6]. Also, the composite z-score in the experiment with Sam68 (KHDRBS1) was -0.156; in experiment [7] it was 0.111; in experiment [8], 0.82. Also, the composite Z-score in experiment [1] was 1.04 (inactive).
As to `CO[C@H]1O[C@H](CO)[C@@H](OC(=O)Nc2ccccc2)[C@H](OC(=O)Nc2ccccc2)[C@@H]1OC(=O)Nc1ccccc1`, the composite z-score was 0.809 with Albumin (Bos taurus); 0.289 in experiment [2]; -0.0847 in experiment [3]; 0.824 in [4]; 1.29 in experiment [5]; 0.947 in experiment [6]. Moreover, the composite z-score with Sam68 (KHDRBS1) was found to be 1.3; in experiment [7], 0.136; in experiment [8] it was 1.12. In addition, in experiment [1], the composite Z-score was -0.0073 (inactive).
With `CC(C)C(O)C1C=CC2C(=O)N(c3ccccc3)C(=O)C2N1Nc1ccc([N+](=O)[O-])cc1` (stereo not given), the composite z-score was found to be 0.963 with Albumin (Bos taurus); 1.2 in experiment [2]; 0.185 in [3]; 0.719 in experiment [4]; 1.84 in [5]; 0.894 in experiment [6]. For the same compound, the composite z-score with Sam68 (KHDRBS1) is 1.13; in experiment [7], -0.565; in experiment [8] it was 0.726. For the same compound, the composite Z-score in [1] was 2.65 (inactive).
Turning to `C=CCC(OC(C)=O)[C@@H]1[C@@H](N(Cc2cccc3ccccc23)C(=O)c2ccc(-c3ccccc3)cc2)c2cc(OCCCO)ccc2N1C(=O)c1ccc2ccccc2c1` (stereo not given in full), the composite z-score in the experiment with Albumin (Bos taurus) was 0.416; in experiment [2], 0.116; in experiment [3], -0.0533; in experiment [4] it was 0.16; in experiment [5] it was 0.735; in experiment [6] it was 0.169. Moreover, the composite z-score is 0.721 in the experiment with Sam68 (KHDRBS1), -0.0354 in experiment [7] and -0.0377 in experiment [8]. In addition, in experiment [1], the composite Z-score is -0.732 (inactive).
